Source: PubChem BioAssay (NCI)
This is part of a sample that, as a whole, favours compounds with a hit. Of some 79,000 tested, about 15% had one in any assay. Activity calls are given as the source filed them. No stated cut-off is given here; in the data, active means growth inhibition above about 70%; inactive means the rest.

What was measured:
[1] = NCI Yeast Anticancer Drug Screen. Data for the rad52 strain (AID 147);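 further: 0% = growth of vehicle-treated control cultures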; settings: S. cerevisiae rad52 mutant growth inhibition, stronger effect = higher value
In short: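 Yeast strain carrying a DNA damage repair alteration was exposed to test compounds. Growth inhibition was measured relative to vehicle-treated controls.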

[2] = NCI Yeast Anticancer Drug Screen. Data for the wt1 strain (AID 149);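 further: 0% = growth of vehicle-treated wt1 cultures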; settings: S. cerevisiae wt1 strain (SPY 50644) growth inhibition, stronger effect = higher value
In short: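 wt1 yeast, compound-treated; % growth inhibition vs vehicle control.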

[3] = NCI Yeast Anticancer Drug Screen. Data for the rad50EPP+ strain (AID 151);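 further: 0% = growth of vehicle-treated control cultures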; settings: S. cerevisiae rad50 mutant strain, stronger effect = higher value
In short: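 Yeast strain carrying rad50 alteration (rad50EPP+) exposed to compounds; growth inhibition measured relative to vehicle-treated controls.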

[4] = NCI Yeast Anticancer Drug Screen. Data for the mgt1 strain (AID 153); settings: S. cerevisiae mgt1 mutant growth inhibition, stronger effect = higher value
In short: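 Yeast mgt1 strain (DNA repair/cell-cycle alteration panel) exposed to compounds; growth inhibition measured relative to vehicle-treated controls.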

[5] = NCI Yeast Anticancer Drug Screen. Data for the rad50 strain (AID 155);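 further: 0% = growth of vehicle-only cultures of the same strain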; settings: S. cerevisiae rad50 strain growth inhibition, stronger effect = higher value
In short: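 Genetically altered yeast (DNA repair pathway); compound treatment; growth inhibition vs vehicle ctrl.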

[6] = NCI Yeast Anticancer Drug Screen. Data for the mec2-1 strain (AID 157); settings: S. cerevisiae mec2-1 strain, stronger effect = higher value
In short: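 mec2-1 yeast strain, carrying an alteration in DNA damage repair or cell cycle control, was exposed to compounds; growth inhibition was measured relative to vehicle-treated controls.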

[7] = NCI Yeast Anticancer Drug Screen. Data for the rad14 strain (AID 159);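 further: 0% = growth of vehicle-treated control cultures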; settings: S. cerevisiae rad14 strain growth inhibition, stronger effect = higher value
In short: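 Test compounds were applied to a repair-deficient yeast strain. Its growth was then compared with that of cultures given vehicle alone, and inhibition was expressed relative to those controls.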

[8] = NCI Yeast Anticancer Drug Screen. Data for the sgs1 mgt1 strain (AID 161);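 further: 0% = growth of cultures given vehicle only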; settings: S. cerevisiae sgs1 mgt1 strain, stronger effect = higher value
In short: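 Yeast cells carrying a defined DNA-repair defect were exposed to test compounds. Growth inhibition was measured relative to vehicle-treated controls.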

[9] = NCI Yeast Anticancer Drug Screen. Data for the CLN2oe strain (AID 163);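 further: 0% = growth of vehicle-only control cultures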; settings: S. cerevisiae CLN2oe strain, stronger effect = higher value
In short: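 Yeast cells carrying a defined cell-cycle control alteration were exposed to test compounds. Growth inhibition was scored against vehicle-treated control cultures.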

[10] = NCI Yeast Anticancer Drug Screen. Data for the cln2 rad14 strain (AID 165);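 further: 0% = growth equal to vehicle treated cultures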; settings: S. cerevisiae cln2 rad14 strain, stronger effect = higher value
In short: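 Yeast carrying cln2 and rad14 alterations (cell cycle control and DNA damage repair) were exposed to compounds. Growth inhibition was measured against vehicle-treated controls.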

[11] = NCI Yeast Anticancer Drug Screen. Data for the bub3 strain (AID 167); settings: S. cerevisiae bub3 mutant strain, stronger effect = higher value
In short: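 Yeast carrying a defined mutation is treated with each compound, and growth is compared with that of vehicle-exposed cells to give inhibition.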

[12] = NCI Yeast Anticancer Drug Screen. Data for the wt2 strain (AID 169);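 further: 0% = growth of vehicle-treated yeast cultures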; settings: S. cerevisiae wt2 strain growth inhibition, stronger effect = higher value
In short: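 Yeast cells were exposed to test compounds, and growth inhibition was measured relative to vehicle-treated controls.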

[13] = NCI Yeast Anticancer Drug Screen. Data for the mlh1 strain (AID 171);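 further: 0% = growth of vehicle-treated control cultures of the same strain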; settings: S. cerevisiae mlh1 strain growth inhibition, stronger effect = higher value
In short: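 Yeast carrying a defined genetic alteration in DNA damage repair or cell cycle control were exposed to test compounds. Growth inhibition was measured relative to vehicle-treated controls.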

[14] = NCI Yeast Anticancer Drug Screen. Data for the mlh1 rad18 strain (AID 175); settings: S. cerevisiae mlh1 rad18 strain growth inhibition, stronger effect = higher value
In short: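 Growth inhibition of the yeast strain was measured after compound exposure and expressed relative to vehicle-treated controls. The strain carries defined defects in DNA damage repair.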

[15] = NCI Yeast Anticancer Drug Screen. Data for the rad18 strain (AID 177); settings: S. cerevisiae rad18 mutant growth inhibition, stronger effect = higher value
In short: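 Yeast carrying a defined DNA damage repair alteration were exposed to compounds. Growth inhibition was expressed relative to vehicle-treated controls.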

[16] = NCI Yeast Anticancer Drug Screen. Data for the sgs1 strain (AID 173);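 further: 0% = growth of vehicle-only control cultures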; settings: S. cerevisiae sgs1 mutant, stronger effect = higher value
In short: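 Yeast mutant strains carrying defined defects in DNA damage repair or cell cycle control were exposed to test compounds. Growth inhibition was scored against vehicle-treated controls.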

[17] = at 5.0 µM (retest, dose inferred, filed as 0.5)
[18] = at 50.0 µM (retest, dose inferred, filed as 5.0)

Measured: growth inhibition

c1ccc2c(c1)N=C1CCCC3CCCC123 (stereo unspecified)
inactive: [1]; at 1.2 µM 3% | [1]; at 3.7 µM 4% | [1]; at 11.0 µM 11% | [1]; at 33.0 µM 56% | [2]; at 1.2 µM -2% | [2]; at 3.7 µM 2% | [2]; at 11.0 µM 7% | [2]; at 33.0 µM -1% | [3]; at 1.2 µM -9% | [3]; at 3.7 µM -14% | [3]; at 11.0 µM -11% | [3]; at 33.0 µM 5% | [3]; at 100.0 µM 68% | [4]; at 1.2 µM 1% | [4]; at 3.7 µM 1% | [4]; at 11.0 µM 6% | [4]; at 33.0 µM 21% | [5]; at 1.2 µM -2% | [5]; at 3.7 µM 2% | [5]; [17] -161% | [5]; at 11.0 µM 11% | [5]; at 33.0 µM 32% | [5]; [18] 63% | [6]; at 1.2 µM -2% | [6]; at 3.7 µM 1% | [6]; [17] -46% | [6]; at 11.0 µM -15% | [6]; at 33.0 µM 25% | [6]; [18] 65% | [7]; at 1.2 µM -3% | [7]; at 3.7 µM -7% | [7]; at 11.0 µM 3% | [7]; at 33.0 µM 3% | [8]; [17] -57% | [8]; [18] 60% | [9]; at 1.2 µM -3% | [9]; at 3.7 µM -1% | [9]; at 11.0 µM 4% | [9]; at 33.0 µM 15% | [10]; [17] -67% | [10]; [18] -26% | [10]; at 50.0 µM 23.6% | [11]; at 1.2 µM -2% | [11]; at 3.7 µM 10% | [11]; [17] -50% | [11]; at 11.0 µM 22% | [11]; at 33.0 µM 61% | [11]; [18] 61% | [12]; at 1.2 µM 1% | [12]; at 3.7 µM 2% | [12]; at 11.0 µM 3% | [12]; at 33.0 µM -1% | [13]; at 1.2 µM 6% | [13]; at 3.7 µM 3% | [13]; at 11.0 µM 3% | [13]; at 33.0 µM 3% | [14]; [17] -133% | [14]; [18] 12% | [15]; at 1.2 µM -2% | [15]; at 3.7 µM -3% | [15]; at 11.0 µM 0% | [15]; at 33.0 µM -6%
active: [1]; at 100.0 µM 98% | [2]; at 100.0 µM 97% | [4]; at 100.0 µM 98% | [5]; at 50.0 µM 91% | [5]; at 100.0 µM 98% | [6]; at 50.0 µM 89.6% | [6]; at 100.0 µM 99% | [7]; at 100.0 µM 97% | [8]; at 50.0 µM 83.7% | [9]; at 100.0 µM 98% | [11]; at 50.0 µM 91.4% | [11]; at 100.0 µM 98% | [12]; at 100.0 µM 98% | [13]; at 100.0 µM 97% | [14]; at 50.0 µM 90.8% | [15]; at 100.0 µM 98%

CN(C)CC(CN(C)C)C(=O)/C=C/c1ccc(Cl)cc1Cl
inactive: [1]; at 1.2 µM 0% | [1]; at 3.7 µM -1% | [1]; at 11.0 µM 14% | [2]; at 1.2 µM -1% | [2]; at 3.7 µM -2% | [2]; at 11.0 µM -6% | [3]; at 1.2 µM -2% | [3]; at 3.7 µM -2% | [3]; at 11.0 µM 6% | [4]; at 1.2 µM -2% | [4]; at 3.7 µM -2% | [4]; at 11.0 µM 3% | [5]; at 1.2 µM -1% | [5]; at 3.7 µM 0% | [5]; at 11.0 µM 13% | [5]; at 50.0 µM 54.5% | [6]; at 1.2 µM -3% | [6]; at 3.7 µM -4% | [6]; [17] 13% | [6]; at 11.0 µM 6% | [6]; at 50.0 µM 42.2% | [7]; at 1.2 µM -2% | [7]; at 3.7 µM -2% | [7]; at 11.0 µM 17% | [8]; [17] 15% | [8]; at 50.0 µM 48.7% | [9]; at 1.2 µM -1% | [9]; at 3.7 µM -3% | [9]; at 11.0 µM -1% | [10]; [17] 0% | [10]; at 50.0 µM 43.8% | [11]; at 1.2 µM -3% | [11]; at 3.7 µM -4% | [11]; [17] -10% | [11]; at 11.0 µM -3% | [12]; at 1.2 µM -2% | [12]; at 3.7 µM -5% | [12]; at 11.0 µM 2% | [16]; at 1.2 µM -2% | [16]; at 3.7 µM -2% | [16]; at 11.0 µM 5% | [14]; [17] 6% | [14]; at 50.0 µM 45% | [15]; at 1.2 µM -4% | [15]; at 3.7 µM -3% | [15]; at 11.0 µM 14%
active: [1]; at 33.0 µM 98% | [1]; at 100.0 µM 97% | [2]; at 33.0 µM 98% | [2]; at 100.0 µM 98% | [3]; at 33.0 µM 98% | [3]; at 100.0 µM 98% | [4]; at 33.0 µM 99% | [4]; at 100.0 µM 98% | [5]; [17] 93% | [5]; at 33.0 µM 98% | [5]; [18] 98% | [5]; at 100.0 µM 97% | [6]; at 33.0 µM 98% | [6]; [18] 99% | [6]; at 100.0 µM 98% | [7]; at 33.0 µM 99% | [7]; at 100.0 µM 97% | [8]; [18] 99% | [9]; at 33.0 µM 98% | [9]; at 100.0 µM 97% | [10]; [18] 98% | [11]; at 33.0 µM 98% | [11]; [18] 98% | [11]; at 50.0 µM 99% | [11]; at 100.0 µM 97% | [12]; at 33.0 µM 98% | [12]; at 100.0 µM 98% | [16]; at 33.0 µM 98% | [16]; at 100.0 µM 98% | [14]; [18] 99% | [15]; at 33.0 µM 98% | [15]; at 100.0 µM 97%

CCCCN(CCCC)c1ccc(N=Nc2ccc(S(=O)(=O)O)cc2)cc1
inactive: [1]; at 1.2 µM 21% | [1]; at 3.7 µM 48% | [1]; at 11.0 µM 40% | [2]; at 1.2 µM -9% | [2]; at 3.7 µM 2% | [2]; at 11.0 µM 33% | [3]; at 1.2 µM 10% | [3]; at 3.7 µM 8% | [3]; at 11.0 µM 48% | [4]; at 1.2 µM 19% | [4]; at 3.7 µM 39% | [5]; at 1.2 µM 16% | [5]; at 3.7 µM 14% | [5]; [17] 63% | [5]; at 11.0 µM 38% | [6]; at 1.2 µM 32% | [6]; at 3.7 µM 43%
active: [1]; at 33.0 µM 89% | [1]; at 100.0 µM 90% | [2]; at 33.0 µM 97% | [2]; at 100.0 µM 97% | [3]; at 33.0 µM 84% | [3]; at 100.0 µM 87% | [4]; at 11.0 µM 92% | [4]; at 33.0 µM 97% | [4]; at 100.0 µM 97% | [5]; at 33.0 µM 92% | [5]; [18] 99% | [5]; at 50.0 µM 87.7% | [5]; at 100.0 µM 93%
